Assay outcomes: PubChem, Center for Chemical Genomics, University of Michigan
This is one part of a sample in which hits are shown more often than they occur.
Dicer inh: human Dicer pre-microRNA cleavage inhibition; actives 6% (n = 47,000); cat-ELCCA pre-miR-21 Dicer processing, chemiluminescence; hits give high values; z-score at 25 µM; AID 1347074; in the data active = z-score above about 3, passing the limit was not always enough;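 also: higher signal means more uncleaved substrate so more Dicer inhibition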
Each line names hits and unclear results; the compound was inactive in the other large screens.

Cc1c(C(=O)/C=C/N(C)C)sc(=S)n1CCc1ccc(Cl)cc1	Dicer inh 3.2
O=c1cc(NCCC2=CCCCC2)c2ccccc2o1	Dicer inh 3.5
CCc1ccc(CNCc2cccnc2)cc1	none
COC(=O)c1ccc(Cl)c2c1C1C=CCC1C(c1cccnc1)N2 (centres undefined)	none
O=S(=O)(Nc1ccc2c(c1)OCCO2)c1ccc(-c2ccccn2)s1	none
O=C1c2cccc3c(N4CCOCC4)ccc(c23)C(=O)N1CCO	none
CCN1C(=O)C2(/C(=C(/O)c3ccccc3)C(=O)C(=O)N2CCCN(C)C)c2ccccc21 (centres undefined)	Dicer inh 3.6
CCn1c2c(c(=O)[nH]c1=O)C(c1cccc3ccccc13)C1=C(N2)c2ccccc2C1=O (centres undefined)	Dicer inh 3.4
O=C(O)/C=C/C(=O)NN=C(c1ccccc1)c1ccccc1	none
CC(C)COC(=O)Cn1nnc2sc3c(c2c1=O)CCCC3	none
Nc1ccc(Cc2nc3ccc(C(=O)O)cc3[nH]2)cc1	none
COc1ccc(C(=O)OCC2CC(c3ccccc3)=NO2)cc1OC (centres undefined)	none
CCOc1ccc2nc(C)cc(Nc3ccc(N(C)C)cc3)c2c1	Dicer inh 4.53
COc1ccc(N2C(=O)CSC2c2ccc(Br)cc2)cc1 (centres undefined)	none
O=C1CC(c2cccc(O)c2)c2c(ccc3ccccc23)N1 (centres undefined)	none
Cc1onc(-c2c(Cl)cccc2Cl)c1C(=O)N1CCC(NC(=O)c2ccccc2)CC1	none
O=C1c2cccc3cccc(c23)C(=O)C1c1ccccc1	none
CC(C)c1c(O)nc(SCCN2CCOCC2)[nH]c1=O	none
COC(=O)c1cn(Cc2cc(OC)ccc2OC)cc(F)c1=O	none
COCCOC(=O)Cn1nnc2sc3c(c2c1=O)CCC(C)C3 (centres undefined)	none
Cc1ccccc1-c1nc2ccccc2[nH]1	none
CCOC(=O)c1ccc(-n2sc3c(c2=S)-c2cc(OC)ccc2NC3(C)C)cc1	none
Fc1ccc(CN2CCN(Cc3c[nH]c4ccccc34)CC2)cc1	none
NNC(=O)Cn1nc2n(c1=O)-c1ccccc1SC2	Dicer inh 4.1
CCOC(=O)c1c(O)c(O)c(C(=O)OCC)n1-c1ccccc1	none
CC(=O)CC(c1ccccc1)c1c(O)c2ccccc2oc1=O (centres undefined)	none
COc1ccc(/C(O)=C2\C(=O)C(=O)N(c3nnc(C)s3)C2c2ccc(C(C)(C)C)cc2)cc1 (centres undefined)	none
O=S(=O)(c1ccc(Cl)cc1)c1ccc(N=Cc2ccccc2O)cc1Cl	none
CCc1ccc(-n2c(O)cnc2Nc2nc(C)cc(C)n2)cc1	none
CC1(C)ONC(=O)N(CCc2cccs2)C1=O	none
